“And” between values parts separate entries of the source, which are not always exact repeats. Equal entries are not always repeated. Hit rate of the full screen: of about 5,500 compounds, about 2,000 (36%) were called active. Another 18% or so got no clear call; they are omitted. Rule as the data show it: active = normalized growth mostly below about 0.91 (no sharp cut-off); inconclusive = no clear call, values can overlap the other calls; inactive = mostly above about 0.92. The list shows a part of the results.
Assay: chemical genetic growth profiling, strain panel (AID 1159580);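 also: tested at 20 µM; growth read once vehicle control cultures reached saturation at 30 °C; 1 = growth at the plate median or of vehicle wells; lower values mean less growth of the strain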
Conditions: S. cerevisiae deletion strains, growth OD

Measured: normalized growth

COc1cc(/C=C/C(=O)O)ccc1O
inactive: locus YAL021C, strain ccr4, stronger effect = lower value 1 | locus YAL026C, strain drs2, stronger effect = lower value 1.01 | locus YAL030W, strain snc1, stronger effect = lower value 1.01 | locus YBL061C, strain skt5, stronger effect = lower value 1.01 | locus YBR009C, strain hhf1, stronger effect = lower value 1.02 | locus YBR021W, strain FUR4, stronger effect = lower value 1.01 | locus YBR023C, strain chs3, stronger effect = lower value 1.01 | locus YBR171W, strain sec66, stronger effect = lower value 1.01 | locus YBR229C, strain ROT2, stronger effect = lower value 1.01 | locus YBR231C, strain swc5, stronger effect = lower value 1.01 | locus YBR279W, strain paf1, stronger effect = lower value 1.01 | locus YCL011C, strain gbp2, stronger effect = lower value 1.01 | locus YCL016C, strain dcc1, stronger effect = lower value 1.01 | locus YCL029C, strain bik1, stronger effect = lower value 0.977 | locus YCL061C, strain MRC1, stronger effect = lower value 1.02 | locus YCL069W, strain vba3, stronger effect = lower value 0.998 | locus YCR088W, strain abp1, stronger effect = lower value 1.01 | locus YDL005C, strain med2, stronger effect = lower value 1.02 | locus YDL035C, strain GPR1, stronger effect = lower value 1.01 | locus YDL040C, strain nat1, stronger effect = lower value 1 | locus YDL074C, strain BRE1, stronger effect = lower value 1 | locus YDL101C, strain DUN1, stronger effect = lower value 1.02 | locus YDL185W, strain tfp1, stronger effect = lower value 0.971 | locus YDL192W, strain arf1, stronger effect = lower value 0.986 | locus YDR001C, strain nth1, stronger effect = lower value 1.01 | locus YDR069C, strain doa4, stronger effect = lower value 1.03 | locus YDR101C, strain arx1, stronger effect = lower value 0.961 | locus YDR137W, strain rgp1, stronger effect = lower value 1.01 | locus YDR150W, strain NUM1, stronger effect = lower value 1 | locus YDR159W, strain sac3, stronger effect = lower value 0.98 | locus YDR162C, strain NBP2, stronger effect = lower value 0.992 | locus YDR195W, strain ref2 0.966 | locus YDR297W, strain sur2, stronger effect = lower value 1.01 | locus YDR318W, strain mcm21, stronger effect = lower value 0.997 | locus YDR334W, strain swr1, stronger effect = lower value 1.01 | locus YDR335W, strain msn5, stronger effect = lower value 1.01 | locus YDR388W, stronger effect = lower value 0.979 | locus YDR392W, strain spt3, stronger effect = lower value 0.985 | locus YDR502C, strain sam2, stronger effect = lower value 0.984 | locus YEL003W, strain gim4, stronger effect = lower value 1 | locus YEL037C, strain rad23, stronger effect = lower value 1.01 | locus YEL061C, strain CIN8 (second series), stronger effect = lower value 1.01 | locus YEL061C, strain CIN8, stronger effect = lower value 0.972 | locus YER015W, strain faa2, stronger effect = lower value 1.01 | locus YER016W, strain bim1, stronger effect = lower value 1 | locus YER110C, stronger effect = lower value 0.981 | locus YER111C, strain swi4, stronger effect = lower value 1.01 | locus YER155C, strain BEM2 (second series), stronger effect = lower value 0.999 | locus YER155C, strain BEM2, stronger effect = lower value 1 | locus YER167W, strain BCK2, stronger effect = lower value 0.973 | locus YFR010W, strain ubp6, stronger effect = lower value 1.01 | locus YGL078C, strain dbp3, stronger effect = lower value 0.983 | locus YGL086W, strain mad1, stronger effect = lower value 0.952 | locus YGL167C, strain pmr1, stronger effect = lower value 1.01 | locus YGL173C, strain kem1, stronger effect = lower value 1.01 | locus YGL227W, strain vid30, stronger effect = lower value 1.01 | locus YGL240W, strain doc1, stronger effect = lower value 1.02 | locus YGL248W, strain PDE1, stronger effect = lower value 1.02 | locus YGL253W, strain hxk2, stronger effect = lower value 0.997 | locus YGR135W, strain pre9, stronger effect = lower value 0.995 | locus YGR252W, strain gcn5, stronger effect = lower value 1.07 | locus YHR013C, strain ard1, stronger effect = lower value 0.996 | locus YHR027C, strain rpn1, stronger effect = lower value 1 | locus YHR030C, strain SLT2, stronger effect = lower value 0.993 and 1.02 | locus YHR079C, strain IRE1 (second series), stronger effect = lower value 0.972 | locus YHR079C, strain IRE1, stronger effect = lower value 1.05 | locus YHR094C, strain hxt1, stronger effect = lower value 0.966 | locus YHR129C, strain ARP1, stronger effect = lower value 1 | locus YHR142W, strain chs7, stronger effect = lower value 1.01 | locus YHR200W, strain rpn10, stronger effect = lower value 0.989 | locus YIL066C, strain RNR3, stronger effect = lower value 1 | locus YIL073C, strain SPO22, stronger effect = lower value 0.99 | locus YIL125W, strain kgd1, stronger effect = lower value 0.968 | locus YIR030C, strain dcg1, stronger effect = lower value 0.983 | locus YJL092W, strain hpr5, stronger effect = lower value 1.01 | locus YJL095W, strain BCK1 (second series), stronger effect = lower value 1.01 | locus YJL095W, strain BCK1, stronger effect = lower value 1.03 and 1 | locus YJL115W, strain asf1, stronger effect = lower value 1.01 | locus YJL129C, strain trk1, stronger effect = lower value 1.01 | locus YJL134W, strain LCB3, stronger effect = lower value 0.999 | locus YJL154C, strain vps35, stronger effect = lower value 1 | locus YJL164C, strain tpk1, stronger effect = lower value 1 | locus YJL166W, strain qcr8, stronger effect = lower value 1.02 | locus YJL168C, strain set2, stronger effect = lower value 0.984 | locus YJL187C, strain SWE1 (second series), stronger effect = lower value 1.01 | locus YJR043C, strain POL32, stronger effect = lower value 1.03 | locus YJR066W, strain TOR1, stronger effect = lower value 0.995 | locus YKL009W, strain mrt4, stronger effect = lower value 1.01 | locus YKL068W, stronger effect = lower value 0.974 | locus YKL085W, strain MDH1 (second series), stronger effect = lower value 0.977 | locus YKL085W, strain MDH1, stronger effect = lower value 0.977 | locus YKL160W, strain elf1, stronger effect = lower value 1.01 | locus YKL190W, strain CNB1, stronger effect = lower value 0.995 | locus YKR001C, strain vps1, stronger effect = lower value 0.967 | locus YKR026C, strain gcn3, stronger effect = lower value 1.02 | locus YKR091W, strain srl3, stronger effect = lower value 1.01 | locus YLL001W, strain dnm1, stronger effect = lower value 1.01 | locus YLL026W, stronger effect = lower value 1.01 | locus YLL041C, strain sdh2, stronger effect = lower value 1.01 | locus YLR027C, strain aat2, stronger effect = lower value 1.01 | locus YLR039C, strain RIC1, stronger effect = lower value 0.99 | locus YLR058C, strain SHM2, stronger effect = lower value 1.01 | locus YLR102C, strain apc9, stronger effect = lower value 0.98 | locus YLR113W, strain HOG1, stronger effect = lower value 0.958 | locus YLR221C, strain rsa3, stronger effect = lower value 1.01 | locus YLR258W, strain gsy2, stronger effect = lower value 1.01 | locus YLR262C, strain YPT6 (second series), stronger effect = lower value 1.01 | locus YLR262C, strain YPT6, stronger effect = lower value 1.01 | locus YLR268W, strain sec22, stronger effect = lower value 0.967 | locus YLR320W, strain mms22, stronger effect = lower value 1 | locus YLR330W, strain CHS5, stronger effect = lower value 1.01 | locus YLR342W, strain FKS1 (second series), stronger effect = lower value 1.02 | locus YLR342W, strain FKS1, stronger effect = lower value 1.02 | locus YLR357W, strain rsc2, stronger effect = lower value 1.01 | locus YLR370C, strain arc18, stronger effect = lower value 1.02 | locus YLR371W, strain rom2, stronger effect = lower value 0.936 | locus YLR384C, strain iki3, stronger effect = lower value 1.01 | locus YLR418C, strain cdc73, stronger effect = lower value 0.968 | locus YML016C, strain PPZ1, stronger effect = lower value 1.01 | locus YML032C, strain rad52, stronger effect = lower value 1.01 | locus YML120C, strain ndi1, stronger effect = lower value 1 | locus YML124C, strain tub3, stronger effect = lower value 0.984 | locus YMR058W, strain fet3, stronger effect = lower value 1.02 | locus YMR078C, strain ctf18, stronger effect = lower value 0.984 | locus YMR125W, strain sto1, stronger effect = lower value 1 | locus YMR129W, stronger effect = lower value 1.01 | locus YMR205C, strain PFK2, stronger effect = lower value 1.01 | locus YMR223W, strain ubp8, stronger effect = lower value 1.01 | locus YMR231W, strain pep5, stronger effect = lower value 1.01 | locus YMR263W, strain SAP30, stronger effect = lower value 1 | locus YMR307W, strain GAS1, stronger effect = lower value 0.99 | locus YNL067W, strain RPL9B, stronger effect = lower value 1 | locus YNL071W, strain lat1, stronger effect = lower value 1 | locus YNL183C, strain NPR1, stronger effect = lower value 1 | locus YNL209W, strain ssb2, stronger effect = lower value 1.01 | locus YNL233W, strain BNI4, stronger effect = lower value 1.01 | locus YNL248C, strain rpa49, stronger effect = lower value 1.01 | locus YNL250W, strain rad50, stronger effect = lower value 0.995 | locus YNL271C, strain bni1, stronger effect = lower value 1 | locus YNL298W, strain CLA4, stronger effect = lower value 0.981 | locus YNL307C, strain MCK1, stronger effect = lower value 0.977 | locus YNL322C, strain KRE1 (second series), stronger effect = lower value 1.01 | locus YNL322C, strain KRE1, stronger effect = lower value 0.999 | locus YNR049C, strain mso1, stronger effect = lower value 1.01 | locus YNR052C, strain pop2, stronger effect = lower value 0.991 | locus YOL012C, strain htz1 0.646 | locus YOL147C, strain pex11, stronger effect = lower value 0.969 | locus YOR001W, strain rrp6, stronger effect = lower value 1.06 | locus YOR061W, strain CKA2, stronger effect = lower value 1.01 | locus YOR069W, strain VPS5, stronger effect = lower value 0.995 | locus YOR070C, strain gyp1, stronger effect = lower value 1.01 | locus YOR080W, strain dia2, stronger effect = lower value 1.01 | locus YOR083W, strain WHI5, stronger effect = lower value 1.02 | locus YOR106W, strain vam3, stronger effect = lower value 1.03 | locus YOR136W, strain idh2, stronger effect = lower value 0.974 | locus YOR144C, strain elg1, stronger effect = lower value 0.977 | locus YOR184W, strain ser1, stronger effect = lower value 1.01 | locus YOR231W, strain MKK1, stronger effect = lower value 1.03 | locus YOR265W, strain rbl2, stronger effect = lower value 1 | locus YOR270C, strain vph1, stronger effect = lower value 0.994 | locus YOR290C, strain snf2, stronger effect = lower value 1.01 | locus YOR316C, strain cot1, stronger effect = lower value 0.981 | locus YPL051W, strain arl3, stronger effect = lower value 1.01 | locus YPL078C, strain atp4, stronger effect = lower value 1.02 | locus YPL106C, strain sse1, stronger effect = lower value 1.01 | locus YPL240C, strain hsp82, stronger effect = lower value 1.02 | locus YPL241C, strain CIN2, stronger effect = lower value 0.999 | locus YPL256C, strain CLN2, stronger effect = lower value 1 | locus YPR119W, strain clb2, stronger effect = lower value 0.975 | locus YPR141C, strain kar3, stronger effect = lower value 0.975 | locus YPR163C, strain tif3, stronger effect = lower value 0.977 | locus YPR167C, strain met16, stronger effect = lower value 0.992 | strain wtn01, stronger effect = lower value 0.968

Reference: PubChem BioAssay AID1159580 (chemical genetic matrix, 2015)
